MCF10A rerep: inducers of DNA re-replication in MCF 10A breast cells | AID 624296 | MCF 10A DNA re-replication, Hoechst nuclear intensity, 48 h | 350,000 tested, 2.9% active | Potency, µM (titrated, usually from 46.1 µM), for inactives: top-dose activity, positive = re-replication, most hits filed as activators; further: potency means the concentration at half of the fitted maximal effect; % of control where 0% means no effect; nearly all actives have a fitted effect of over 50% in size
SW480 rerep: DNA re-replication induction in SW480 cells; SW480 DNA re-replication, Hoechst DNA content imaging, 48 h; Potency, µM (series often up to 46.1 µM), for inactives: at the top dose re-replication activation, actives largely listed as activators; 340,000 tested, 1.8% active; further: potency means the concentration at half of the fitted maximal effect; % of control where 0% means no effect; nearly all actives have a fitted effect of over 55% in size
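Image-based read-out: total Hoechst fluorescence of nuclei (405 nm excitation, 500-530 nm emission), with hits raising the fraction of high-intensity nuclei. SW480 colon cells incubated 48 hr with compounds at 37 C.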
RORgamma inh: blocks mouse ROR gamma transcriptional activity; Drosophila S2 Gal4-RORgamma UAS-luciferase reporter, 20 h; Potency, µM (series often up to 53.6 µM), for inactives: at the top dose activity change, negative = inhibition, hits mostly inhibitors; P51450; 310,000 tested, 5.4% active; further: potency means the concentration at half of the fitted maximal effect; on the % scale 0 is the no-effect control and ±100 the full control effect; nearly all actives have a fitted effect of over 60% in size
Target sequence (P51450 whole entry, looked up, the tested form may be a part): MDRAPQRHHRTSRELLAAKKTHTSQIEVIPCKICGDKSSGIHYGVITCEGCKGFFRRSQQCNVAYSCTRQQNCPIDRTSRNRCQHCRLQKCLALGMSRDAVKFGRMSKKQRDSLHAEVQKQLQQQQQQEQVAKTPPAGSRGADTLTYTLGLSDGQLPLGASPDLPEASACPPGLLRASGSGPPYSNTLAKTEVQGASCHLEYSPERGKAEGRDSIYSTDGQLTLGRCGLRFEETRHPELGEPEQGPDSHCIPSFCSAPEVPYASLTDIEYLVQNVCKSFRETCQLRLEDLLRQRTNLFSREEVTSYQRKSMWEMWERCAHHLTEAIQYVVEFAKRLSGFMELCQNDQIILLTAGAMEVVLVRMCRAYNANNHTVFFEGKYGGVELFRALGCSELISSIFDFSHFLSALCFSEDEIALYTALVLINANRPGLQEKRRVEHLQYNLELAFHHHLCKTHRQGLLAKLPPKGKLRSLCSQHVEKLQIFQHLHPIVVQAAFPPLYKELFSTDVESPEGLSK
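ROR gamma transcriptional activity was tracked as Gal4-UAS luciferase output in stably transfected Drosophila Schneider cells, with compound added 1 hr before 700 uM copper sulfate induction and a 20 hr ambient-temperature incubation.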
Gal4-VP16 FLuc: inhibits Gal4-VP16 luciferase reporter, ROR gamma counter-screen | 310,000 tested, 3.5% active | Drosophila S2 Gal4-VP16 UAS-luciferase, luminescence, 20 h | Potency, µM (doses to about 53.6 µM), for inactives: at the highest dose activity, negative = inhibition, usual class: inhibitors;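 further: Gal4-VP16 expression switched on by copper sulfate through the metallothionein promoter; potency means the concentration at half of the fitted maximal effect; on the % scale 0 is the no-effect control and ±100 the full control effect; nearly all actives have a fitted effect of over 50% in size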
IL-1B inflam inh: blocks inflammasome-driven IL-1 beta release. THP-1 LPS/ATP IL-1B secretion, AlphaLISA, 16 h; stronger effect = lower value. activity change, % at 57.5 µM. 360,000 tested, 4.7% active. AID 743279; in the data active means activity change below about -50%; inconclusive means mostly about -30% to -49%; further: on the % scale 0 is the no-effect control and ±100 the full control effect
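THP-1 cells pretreated 1 hr with compounds (up to 57.5 uM final), then stimulated with LPS (250 ng/mL final) plus ATP (1.25 mM final); secreted IL-1B measured by AlphaLISA after 16 hr, decreased signal indicating inhibition.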
Starred values were filed as active, the others as inactive; [ ] = another dose, or the depositor's remark. This is a sample that favours compounds with a hit; in the whole collection about 11% have one here. Unless noted, the call rests on the fitted dose curve; in most records, active means well fitted curve in the direction sought with a large enough effect; inconclusive means small, poorly fitted or top-dose-only effect, or another doubt; inactive means no such curve, though single readings can be large; an effect the other way counts as inactive or inconclusive.

`O=C(Oc1ccc(C(=S)N2CCOCC2)cc1)c1cccc(Cl)c1` gave MCF10A rerep 0%, SW480 rerep -4%, RORgamma inh -21%, Gal4-VP16 FLuc -20% and IL-1B inflam inh 5.
For O=C(C(O)c1ccccc1)N1CCN(S(=O)(=O)c2ccc(C(F)(F)F)cc2)CC1 (configuration not stated) the results were IL-1B inflam inh -8.
c1ccc2c(c1)NC1(CCCC1)n1c-2nc2ccccc21 was read as MCF10A rerep -10%, SW480 rerep 0%, RORgamma inh -22%, Gal4-VP16 FLuc -3% and IL-1B inflam inh -79*.
Screening N#Cc1ccc(C(=O)NNC(=O)c2ccncc2)cc1 returned MCF10A rerep 0%, SW480 rerep inconclusive, RORgamma inh -11%, Gal4-VP16 FLuc -5% and IL-1B inflam inh 3.
CC1(C(=O)Nc2ccc3ccccc3c2)CCC(=O)N1CCCn1ccnc1 (configuration not stated) was read as IL-1B inflam inh 3.
For CC1CCN(C(=O)CN(Cc2ccc(F)cc2)S(C)(=O)=O)CC1 the results were MCF10A rerep 1%, SW480 rerep 0%, RORgamma inh 2%, Gal4-VP16 FLuc -7% and IL-1B inflam inh -1.
For CCN(CC(=O)Nc1ccc(NC(C)=O)cc1)C(=O)C1CCN(C(=O)c2ccccc2C)CC1 the results were MCF10A rerep 20%, SW480 rerep 3.7µM* and IL-1B inflam inh 1.
For COc1ccccc1C(=O)Nc1ccnn1C1CCN(C/C=C/c2ccc(F)cc2)CC1 the results were MCF10A rerep 4%, SW480 rerep -2%, RORgamma inh -1%, Gal4-VP16 FLuc 7% and IL-1B inflam inh -23.
Screening O=C(NC(=S)NC1CCCCCC1)c1cncc(Br)c1 returned MCF10A rerep inconclusive, SW480 rerep 0%, RORgamma inh 3.5µM*, Gal4-VP16 FLuc 6.3µM* and IL-1B inflam inh 0.
O=C1C(Cl)=C(N2CCOCC2)C(=O)N1c1cccc(C(F)(F)F)c1 was read as MCF10A rerep -1%, SW480 rerep -1%, RORgamma inh inconclusive, Gal4-VP16 FLuc inconclusive and IL-1B inflam inh 11.
Screening COc1cc2[nH]c(C(=O)NCc3ccccc3)cc2c(OC)c1OC returned MCF10A rerep 0%, SW480 rerep -2%, RORgamma inh -11%, Gal4-VP16 FLuc -2% and IL-1B inflam inh -65*.
`CCOC(=O)C1=CCN(S(=O)(=O)c2ccccc2Br)C1c1ccc(Cl)c(Cl)c1` (configuration not stated) gave IL-1B inflam inh -29.
CC(C)Cc1ccc(CN2CCCC(NC(=O)c3nn(C)c(=O)c4ccccc34)C2)cc1 (configuration not stated) was read as MCF10A rerep 21µM*, SW480 rerep inconclusive and IL-1B inflam inh -13.
`O=C(/C=C/c1cccs1)Nc1nc(-c2ccccc2)cs1` gave MCF10A rerep 95%, SW480 rerep 14%, RORgamma inh inconclusive, Gal4-VP16 FLuc 0% and IL-1B inflam inh -57*.
O=C(NCCc1ccccc1)c1cccnc1N1CCCCCC1 was read as MCF10A rerep 26µM*, SW480 rerep 3%, RORgamma inh 22%[10 µM], Gal4-VP16 FLuc 2% and IL-1B inflam inh -1.
Screening Cc1nn(CC(=O)NC(C)C(C)C)c(C)c1S(=O)(=O)N1CCCCC1 (configuration not stated) returned MCF10A rerep -1%, SW480 rerep 11% and IL-1B inflam inh 9.
For COC(=O)CCC(=O)NC(=S)Nc1sc(C)c(C)c1C(N)=O the results were MCF10A rerep 1.2µM*, SW480 rerep inconclusive, RORgamma inh 29%, Gal4-VP16 FLuc -1% and IL-1B inflam inh 5.
For Cc1ccc2nc(NNC(=O)c3ccc(S(=O)(=O)N4CCc5ccccc5C4)cc3)sc2c1 the results were MCF10A rerep 9.2µM*, SW480 rerep inconclusive, RORgamma inh -1%, Gal4-VP16 FLuc -10% and IL-1B inflam inh 150.
Screening NC(c1ccccc1)c1csc(Nc2ccc(C(=O)NCCCO)cn2)n1 (configuration not stated) returned IL-1B inflam inh 7.
For Cc1ccc(C(=O)NNS(=O)(=O)c2ccc(F)cc2)cc1 the results were MCF10A rerep 16%, SW480 rerep -2%, RORgamma inh -24%, Gal4-VP16 FLuc -1% and IL-1B inflam inh -2.
CC1=C(C(=O)OC2CCCCC2)C(c2cccnc2)n2nnnc2N1 (configuration not stated) was read as MCF10A rerep 2%, SW480 rerep 1%, RORgamma inh 24%, Gal4-VP16 FLuc 16µM* and IL-1B inflam inh -10.
`Cc1ccc(OCCCCN(C)Cc2ccccc2)c(Br)c1` gave MCF10A rerep inconclusive, SW480 rerep inconclusive, RORgamma inh 0%, Gal4-VP16 FLuc 7% and IL-1B inflam inh -98*.
For CCCN(CCC)S(=O)(=O)c1ccc(C(=O)Nc2nnc(COC)o2)cc1 the results were MCF10A rerep 1%, SW480 rerep 0%, RORgamma inh 0.56µM*, Gal4-VP16 FLuc 2.2µM* and IL-1B inflam inh 22.
Screening O=C(c1ccccc1)N1N=C(C(F)(F)F)CC1(O)c1ccc(F)cc1 (configuration not stated) returned MCF10A rerep 13%, SW480 rerep -38%, RORgamma inh 20µM*, Gal4-VP16 FLuc inconclusive and IL-1B inflam inh -4.
Screening O=C(Cn1cc([N+](=O)[O-])cn1)Nc1ccccn1 returned MCF10A rerep -1%, SW480 rerep 35%, RORgamma inh -2%, Gal4-VP16 FLuc -3% and IL-1B inflam inh -3.
`COc1ccc(NC(=O)c2cc(-c3cc(C)cc(C)c3O)n[nH]2)cc1Cl` gave MCF10A rerep inconclusive, SW480 rerep -1%, RORgamma inh inconclusive, Gal4-VP16 FLuc inconclusive and IL-1B inflam inh -79*.
`CN1/C(=C\C(=O)Nc2ccc(Cl)cc2)C(C)(C)c2ccccc21` gave MCF10A rerep inconclusive, SW480 rerep 0%, RORgamma inh inconclusive, Gal4-VP16 FLuc inconclusive and IL-1B inflam inh -58*.
C[C@@H]1CN([C@@H](C)CO)C(=O)CCCn2nncc2CO[C@@H]1CN(C)S(=O)(=O)c1cccc(F)c1 was read as IL-1B inflam inh 7.
COc1ccc(-c2nc3ccc(C4=C(C)CC(=O)NN4)cc3[nH]2)cc1 was read as MCF10A rerep inconclusive and SW480 rerep 19µM*.

Screening results as filed in PubChem BioAssay.
